Experimental data: PubChem BioAssay (NCI)
About 83,000 compounds went through this panel and 20% of them were active in at least one assay; those are over-represented in the sample as a whole.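 Step 1: grow cells in 96-well plates. Step 2: add test compound at a single concentration. Step 3: incubate 48 h. Step 4: record percent growth.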 Calls of active or inactive are those of the source.

Test system: NCI-H226 lung
Test: NCI-60 one-dose screen, 48 h (100 = growth as untreated, 0 = no growth, -100 = all killed)
Conditions: 1 µM
Procedure: Growth inhibition of the NCI-H226 human Non-Small Cell Lung tumor cell line is measured as a screen for anti-cancer activity. Cells are grown in 96 well plates and exposed to the test compound for 48 hours. Compounds are tested at a single concentration, which is 10^-5 M for most compounds. The reported endpoint is percent growth (GI% or GIPRCNT), where numbers from 0 - 100% represent growth inhibition, and numbers from -100% - 0 represent cell death. For example, a value of 40 represents 60% growth inhibition. A value of 0 means no net growth occurred over the course of the experiment. A value of -40 indicates 40% of cells at the beginning of the experiment died by the end of the experiment. A value of -100 means all cells are dead at the end of the experiment.
NCI-60 Human Tumor Cell Lines Screen was performed using the standard one-dose NCI protocol, which is described in more detail at https://dtp.cancer.gov/discovery_development/nci-60/default.htm.
Compounds with GIPRCNT values below 10 were considered active. Activity score was based on GIPRCNT using the following formula: […]
Score is 0 for GIPRCNT values of 100 or above, 50 for GIPRCNT values of 0, and 100 for GIPRCNT values of -100.

SMILES | growth
CC/C(=C(/c1ccc(O)cc1)c1ccc(OCCN(C)C(=O)COCCOCCNC(=O)c2ccc3c(c2)CN([C@@H]2CCC(=O)NC2=O)C3=O)cc1)c1ccccc1 | 89.4% (inactive)

Same assay, conditions: 10 µM

SMILES | growth
CC/C(=C(/c1ccc(O)cc1)c1ccc(OCCN(C)C(=O)COCCOCCNC(=O)c2ccc3c(c2)CN([C@@H]2CCC(=O)NC2=O)C3=O)cc1)c1ccccc1 | 65.4% (inactive)

Same assay, conditions: 10 µM unless noted

SMILES | growth
Cc1ccc2c(c1)/C(=C/C(=O)c1cc3ccccc3oc1=O)C(=O)N2 | 51.8% (inactive)
CC(Nc1ncnc2ccc(-c3ccc4oc(N)nc4c3)cc12)c1ccccc1 (stereo not given) | -10.2% (active)
CC1=NN(C2=NC(=O)C(CC(=O)Nc3ccccc3C(F)(F)F)S2)C(c2ccc(N(C)C)cc2)C1 (stereo not given) | 53.1% (inactive)
COc1ccc(-c2cc(C)nc3[nH]c(=O)sc23)cc1 | 36.3% (inactive)
O=CNc1ccc(-n2cnc3cc(-c4ccc(O)cc4)ccc32)cc1 | 83.5% (inactive)
COc1ccc(N=Nc2c(N)nn3c(-c4ccc(OC)c(OC)c4)ccnc23)cc1 | 94.8% (inactive)
Cc1ccc2nc(NC(=O)Nc3cccc(Cl)c3)sc2c1 | 96.4% (inactive)
Nc1cc(-c2c[nH]c3ccc(F)cc23)nc2cc(-c3c[nH]c4ccccc34)nn12 | 52.9% (inactive)
Clc1ccccc1Nc1nnc(-c2c[nH]c3ccccc23)o1 | 43.9% (inactive)
COC(=O)c1cc(C(=O)C(F)(F)F)n2c3ccccc3c3ccccc3c12 | 52.6% (inactive)
COc1ccc(C(=O)C[n+]2cccc3c4ccccc4ccc32)cc1 | 59.1% (inactive)
C=CCSc1nnc(-c2ccc(-c3nc4ccc(Cl)cc4[nH]3)cc2)o1 | 103% (inactive)
O=c1[nH]c2ccccc2cc1COc1ccc(Nc2nccc(-c3ccc(Cl)cc3)n2)cc1 | 103% (inactive)
N#C/C(=C/c1ccc(Cl)cc1)c1nnc(NC(=O)c2ccc(-n3c(=O)[nH]c4ccccc4c3=O)cc2)s1 | 2.1% (active)
COc1c(B(O)O)cccc1-c1nc2ccc3cn[nH]c3c2c2c1CCCC2 | 49.5% (inactive)
C#CCN(C)CCCOc1ccc(N(C)C(=O)c2cc(C(C)C)c(O)cc2O)cc1Cl | 13.7% (inactive)
COc1ccc2[nH]c(=O)c(CSc3ccccc3Nc3nccc(-c4ccc(C(F)(F)F)cc4)n3)cc2c1 | 18.7% (inactive)
Cc1nn(-c2ccccc2)c2nc(C)n(CC(=O)N/N=C/c3cccc([N+](=O)[O-])c3)c(=O)c12 | 100% (inactive)
COc1ccccc1Nc1nnc(-c2c[nH]c3ccccc23)o1 | 47.1% (inactive)

SMILES | growth
CCc1ccccc1NC(=O)N/C(N)=N/c1nc2ccccc2s1 | 22.5% (inactive)
O=C(CSc1nnc(-c2ccc(-c3nc4ccc(Cl)cc4[nH]3)cc2)o1)Nc1ccc(Br)cc1 | -46.9% (active)
O=C(Nc1nc2ccccc2s1)Nc1ccccc1Cl | 31.5% (inactive)
COc1ccc2[nH]c(O)c(N=NC(=O)c3ccc4nc(-c5ccc(Cl)cc5)[nH]c4c3)c2c1 | 77.5% (inactive)
O=C(c1cc2cc(OCCCN3CCC3)ccc2[nH]1)N1C[C@@H](CCl)c2c1cc(OCc1ccccc1)c1ccccc21 | -4.57% (active)
COc1c(B(O)O)cc(F)cc1-c1nc2ccc3[nH]ncc3c2c2c1COCC2 | 50.8% (inactive)
Cc1ccc(S(=O)(=O)Nc2ccc(-c3ccc4c(c3)NC(=O)/C4=C\c3ccc[nH]3)cc2)cc1 | 94% (inactive)
COc1cc(/C=N/NC(=O)c2ccc(OCc3nc4ccc(Cl)cc4[nH]3)cc2)cc(OC)c1OC | 35.5% (inactive)
COc1cc(C2CC(c3cc(OC)c(OC)c(OC)c3)=Nc3c(N)nc(N)nc3N2)ccc1Oc1nc(Nc2ccc(F)cc2)nc(N(C)C)n1 (stereo not given) | 106% (inactive)
O=C1CCC(N2C(=O)c3cccc(NCCOCCOCCOCCC(=O)NCCCC(=O)NC(c4ccc5c(c4)OCO5)c4cc(Cl)c5cccnc5c4O)c3C2=O)C(=O)C1 (stereo not given) | 45% (inactive)
COc1ccc(-c2nc3ccccc3n2CC(=O)N=Nc2c(O)[nH]c3ccc(OC)cc23)cc1 | -18.8% (active)
Cc1ccc(C(=O)Nc2cc(-n3cnc(F)c3)cc(C(F)(F)F)c2)cc1C#Cc1cnc2cccnn12 | 44.4% (inactive)
O=C1/C(=C/C=C/c2ccco2)SC(=S)N1CC(=S)C1C=CS(=O)(=O)C1 (stereo not given) | 89.1% (inactive)
Cc1ccccc1Nc1nnc(-c2c[nH]c3ccccc23)o1 | 43.9% (inactive)
COc1ccc(NC(=O)Cn2c(/C=C/c3cccc(OC)c3)nc3ccccc3c2=O)cc1 | 1.28% (active)
CCOC(=O)c1ccc(NC(=S)NC(=O)c2ccc(NC(=O)C(C)C)cc2OC)cc1 | 22.3% (inactive)
Cc1ccc2nc(SCc3ccccc3F)n(-c3ccccc3)c(=O)c2c1 | 96.7% (inactive)
Nc1cc2ccccc2c(=O)n1NC(=O)c1ccccc1 | 80.8% (inactive)
CN(C)CCCNC(=S)Nc1ccc(/C=C/c2ccc(Cl)cc2)cc1 | -20.2% (active)
